Source: PubChem BioAssay (NCATS)
Records with an inconclusive call do not appear. Entries that show only a call come without a potency. Activity calls are given as the source filed them. The call rests on the fitted dose curve; in most records, active means well fitted curve in the direction sought with a large enough effect; inconclusive means small, poorly fitted or top-dose-only effect, or another doubt; inactive means no such curve, though single readings can be large; an effect the other way counts as inactive or inconclusive.

How the values were obtained:
[1] = molecular target: Glutathione peroxidase 1 (Homo sapiens) (UniProt P07203); assay: Primary qHTS Assay for Inhibitors of Recombinant Selenoprotein Glutathione Peroxidase 1 (GPX1) (AID 1845191); further: nearly all actives have a fitted effect of over 65% in size
Outline: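 GR-coupled assay: compounds preincubated 30 min at room temperature with GPX1, then reaction started with CHP; final 10 nM GPX1, 1 mM GSH, 0.5 mM CHP, 0.5 mM NADPH, 100 nM GR, 0.01% BSA, pH 7.5 Tris buffer. NADPH fluorescence (340/450 nm) read at 0 and 15 min.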

[2] = molecular target: Phospholipid hydroperoxide glutathione peroxidase GPX4 (Homo sapiens) (UniProt P36969); assay: Primary qHTS Assay for Inhibitors of Recombinant Selenoprotein Glutathione Peroxidase 4 (GPX4) (AID 1845192); further: nearly all actives have a fitted effect of over 65% in size
Outline: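 GR-coupled assay: recombinant GPX4 preincubated 30 min with compound at room temperature; final 200 nM GPX4, 1 mM GSH, 0.5 mM cumene hydroperoxide, 0.5 mM NADPH, 100 nM GR, 0.01% BSA, pH 7.5 Tris. NADPH fluorescence (340/450 nm) read at 0 and 15 min.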

[3] = Quantitative High-Throughput drug screen in 47 multiple myeloma cell lines against the NCATS MIPE library collection: FR4_PLB cell viability assay (AID 1918924; further: nearly all actives have a fitted effect of over 35% in size; further: potency means the concentration at half of the fitted maximal effect)
Outline: (§1)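 Myeloma cell lines, 500 cells per well, exposed to MIPE 4.0 library compounds for 48 h at 37C, 5% CO2. Viability from ATP by CellTiter-Glo luminescence; normalised to DMSO (100%) and media-only (0%) wells.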

[4] = Quantitative High-Throughput drug screen in 47 multiple myeloma cell lines against the NCATS MIPE library collection: Delta47_JCRB cell viability assay (AID 1918925; further: nearly all actives have a fitted effect of over 45% in size; further: potency means the concentration at half of the fitted maximal effect)
Outline: (§2)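 Inhibition of cell viability is measured here. Each line was plated at 500 cells per well, treated with MIPE 4.0 drugs, kept 48 hours at 37C, then assayed for ATP content by CellTiter-Glo luminescence.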

[5] = Quantitative High-Throughput drug screen in 47 multiple myeloma cell lines against the NCATS MIPE library collection: EJM_DSMZ cell viability assay (AID 1918926; further: nearly all actives have a fitted effect of over 30% in size; further: potency means the concentration at half of the fitted maximal effect)
Outline: as §2

[6] = Quantitative High-Throughput drug screen in 47 multiple myeloma cell lines against the NCATS MIPE library collection: AMO1_DSMZ cell viability assay (AID 1918927; further: nearly all actives have a fitted effect of over 30% in size; further: potency means the concentration at half of the fitted maximal effect)
Outline: as §2

[7] = Quantitative High-Throughput drug screen in 47 multiple myeloma cell lines against the NCATS MIPE library collection: ARD_JJKsccE7 cell viability assay (AID 1918929; further: potency means the concentration at half of the fitted maximal effect)
Outline: as §2

[8] = Quantitative High-Throughput drug screen in 47 multiple myeloma cell lines against the NCATS MIPE library collection: Karpas620_DSMZ cell viability assay (AID 1918959); further: nearly all actives have a fitted effect of over 30% in size; further: potency means the concentration at half of the fitted maximal effect
Outline: as §1

[9] = molecular target: Metallo-beta-lactamase type 2 (Klebsiella pneumoniae) (UniProt C7C422); assay: qHTS to identify inhibitors of the New Delhi Metallo-beta-lactamase (NDM): assay validation screen against the NCATS LOPAC Collection (AID 1794843); further: series mostly up to about 38 µM
Outline: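 Absorbance at 485 nm from nitrocefin turnover (50 uM solution added), read at plateau, gives the read-out. Compounds in DMSO were incubated first with 2 nM final NDM-1 in pH 7.0 HEPES buffer containing 1 uM ZnSO4 and 0.01% Tween20.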

[10] = Quantitative High-Throughput drug screen in 47 multiple myeloma cell lines against the NCATS MIPE library collection: ARP1_JJKsccF8 cell viability assay (AID 1918928; further: nearly all actives have a fitted effect of over 40% in size; further: potency means the concentration at half of the fitted maximal effect)
Outline: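 ATP readout (CellTiter-Glo), 48 h drug incubation, 37 °C/5% CO2, 500 cells per well; normalisation to DMSO (100%) and media-only (0%) controls.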

[11] = molecular target: Luciferin 4-monooxygenase (Photinus pyralis) (UniProt P08659); assay: Primary firefly luciferase (FLuc) qHTS assay for identification of artifact compounds. (AID 1845220); further: nearly all actives have a fitted effect of over 60% in size
Outline: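 Enzymatic FLuc inhibition assay: compounds pre-exposed to luciferin/ATP (10 uM each) for 15 min, then purified P. pyralis enzyme at 10 nM added. Read-out: luminescence at 5 min.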

[12] = test system: Nanoluciferase (engineered Oplophorus gracilirostris luciferase); assay: Primary Nanoluciferase (NLuc) qHTS assay for identification of artifact compounds. (AID 1845222);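 further: NLuc secreted into diluted conditioned medium of S16 cells; series mostly up to about 54 µM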
Outline: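 S16 cell supernatant NLuc, 1:55; cpds qHTS; 15 min RT dark; Nano-Glo substrate 1:100, 5 min; luminescence; Hill fit of % inhibition.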

[13] = Primary redox qHTS assay for identification of artifact compounds. (AID 1845223)
Outline: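 Amplex Red (25 uM) and HRP (250 mU/mL) in HBSS, with compounds for 15 min, then 250 uM DTT for 30 min, room temperature, dark. Fluorescence 525/598 nm read; normalized to DMSO and 10 uM DA3003; Hill fit.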

Chain of Metallo-beta-lactamase type 2 (Klebsiella pneumoniae) (C7C422 whole entry, looked up): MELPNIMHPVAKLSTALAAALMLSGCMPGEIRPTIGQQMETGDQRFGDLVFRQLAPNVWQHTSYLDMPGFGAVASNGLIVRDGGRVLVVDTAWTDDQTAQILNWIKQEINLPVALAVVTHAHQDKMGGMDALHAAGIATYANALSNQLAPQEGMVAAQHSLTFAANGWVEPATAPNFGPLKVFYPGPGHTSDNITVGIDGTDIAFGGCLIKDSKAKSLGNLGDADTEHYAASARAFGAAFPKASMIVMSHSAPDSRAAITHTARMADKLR
Chain of Phospholipid hydroperoxide glutathione peroxidase GPX4 (Homo sapiens) (P36969 whole entry, looked up): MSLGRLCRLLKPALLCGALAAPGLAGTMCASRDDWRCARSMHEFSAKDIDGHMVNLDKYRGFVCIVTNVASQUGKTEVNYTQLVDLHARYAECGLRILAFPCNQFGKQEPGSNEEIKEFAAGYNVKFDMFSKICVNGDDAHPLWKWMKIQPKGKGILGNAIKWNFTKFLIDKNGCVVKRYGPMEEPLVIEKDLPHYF
Chain of Glutathione peroxidase 1 (Homo sapiens) (P07203 whole entry, looked up): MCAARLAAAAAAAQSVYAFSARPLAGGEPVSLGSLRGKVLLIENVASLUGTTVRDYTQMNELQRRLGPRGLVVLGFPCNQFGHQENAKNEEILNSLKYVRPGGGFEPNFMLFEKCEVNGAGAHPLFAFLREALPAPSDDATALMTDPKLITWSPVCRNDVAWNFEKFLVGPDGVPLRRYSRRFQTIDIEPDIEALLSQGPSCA

| Compound | Potency [1] | Potency [2] | Potency [3] | Potency [4] | Potency [5] | Potency [6] | Potency [7] | Potency [8] | outcome [9] | Potency [10] | Potency [11] | outcome [12] | outcome [13] |
| --- | --- | --- | --- | --- | --- | --- | --- | --- | --- | --- | --- | --- | --- |
| Nc1ccn([C@@H]2O[C@H](CO)[C@@H](O)C2O)c(=O)n1 (stereo partly drawn) | inactive | inactive | inactive | inactive | inactive | inactive | 8.33 µM (active) | inactive |  |  |  |  |  |
| Nc1nc(OCc2ccccc2)c2[nH]cnc2n1 |  | inactive | inactive |  | inactive |  |  | inactive | inactive | 20.9 µM (active) |  |  |  |
| CCN(CC)C(=S)SSC(=S)N(CC)CC | inactive | inactive | 0.0074 µM (active) | 0.0118 µM (active) | 0.0066 µM (active) | 0.0372 µM (active) |  |  |  | 0.0235 µM (active) |  |  |  |
| Cc1ccc(Nc2nccc(N(C)c3ccc4c(C)n(C)nc4c3)n2)cc1S(N)(=O)=O | inactive | inactive | 20.9 µM (active) |  | 14.8 µM (active) | 10.5 µM (active) | 16.6 µM (active) |  |  |  | inactive | inactive | inactive |
| Oc1ccc(-c2nc(-c3ccc(F)cc3)c(-c3ccncc3)[nH]2)cc1 |  | inactive |  | 5.9 µM (active) |  | inactive | inactive | inactive | inactive |  |  |  |  |
| Clc1ccc(C(Cn2ccnc2)OCc2c(Cl)cccc2Cl)c(Cl)c1 (stereo not drawn) | inactive | inactive |  |  |  | 20.9 µM (active) | 16.6 µM (active) | 18.7 µM (active) |  | 23.5 µM (active) | inactive | inactive | inactive |
| Clc1ccc2c(N3CCN(CCCN4CCN(c5ccnc6cc(Cl)ccc56)CC4)CC3)ccnc2c1 |  | inactive | inactive |  |  | inactive | inactive | inactive | inactive |  |  |  |  |
| OC(CN1CCN(c2cccc(Cl)c2)CC1)C(c1ccccc1)c1ccccc1 (stereo not drawn) | inactive | inactive | inactive |  | inactive |  | inactive |  |  |  | inactive | inactive | inactive |
| COc1cc(OC)c(C(=O)CCCN2CCCC2)c(OC)c1 | inactive | inactive | inactive | inactive | inactive | inactive | inactive | inactive |  | inactive |  |  |  |
| CN(C)CCc1c[nH]c2ccc(Cn3cncn3)cc12 | inactive | inactive | inactive | inactive | inactive |  |  |  |  | inactive |  |  |  |
| CC(=O)N1CCN(c2ccc(OC[C@H]3CO[C@](Cn4ccnc4)(c4ccc(Cl)cc4Cl)O3)cc2)CC1 | inactive | inactive |  |  | 8.33 µM (active) | 7.43 µM (active) |  | 5.26 µM (active) | inactive |  |  |  |  |
| CN(C)CCCC1(c2ccc(F)cc2)OCc2cc(C#N)ccc21 (stereo not drawn) |  | inactive | inactive |  |  | inactive | inactive | inactive | inactive | inactive | inactive | inactive | inactive |
| O=C(O)CCNC(=O)c1ccc(N=Nc2ccc(O)c(C(=O)O)c2)cc1 | inactive | inactive | inactive | inactive | inactive |  | inactive | inactive |  | inactive |  |  |  |
| CCCCC(CC)COC(=O)C(C#N)=C(c1ccccc1)c1ccccc1 (stereo not drawn) | inactive | inactive | inactive |  | inactive | inactive |  | inactive |  | inactive |  |  |  |
| NC(=O)Cc1cccc(C(=O)c2ccccc2)c1N | inactive | inactive |  | inactive | inactive | inactive | inactive | inactive |  |  |  |  |  |
| O=C(O)c1cc(=O)c2c(OCC(O)COc3cccc4oc(C(=O)O)cc(=O)c34)cccc2o1 | inactive | inactive |  |  | inactive | inactive | inactive |  |  | inactive |  |  |  |
| CCCOc1ccc2nc(NC(=O)OC)[nH]c2c1 | inactive | inactive | inactive |  |  | 0.001 µM (active) | 0.001 µM (active) |  |  |  |  |  |  |
| CS(=O)(=O)OCCCCOS(C)(=O)=O | inactive | inactive | 4.18 µM (active) |  |  | inactive | inactive | inactive |  |  |  |  |  |
| CN(C)[C@@H](CCOc1cccc2ccccc12)c1ccccc1 | inactive | inactive | 18.7 µM (active) |  |  |  |  | inactive |  | 26.4 µM (active) |  |  |  |
| NNc1nncc2ccccc12 | inactive | inactive | inactive |  |  |  | inactive | inactive |  | inactive |  |  |  |
| Nc1ncn([C@H]2C[C@H](O)[C@@H](CO)O2)c(=O)n1 | inactive | inactive | inactive |  | inactive |  | 0.418 µM (active) | 0.132 µM (active) |  |  |  |  |  |
| Nc1nc(Cl)nc2c1ncn2[C@H]1C[C@H](O)[C@@H](CO)O1 | inactive | inactive | 3.72 µM (active) |  |  | 0.187 µM (active) |  |  |  |  |  |  |  |
| CCCCc1ccc2nc(NC(=O)OC)[nH]c2c1 | inactive | inactive | 0.0021 µM (active) |  | 0.0264 µM (active) | inactive | 0.0093 µM (active) |  |  | 0.0066 µM (active) |  |  |  |
| CC(C)Oc1ccc2c(=O)c(-c3ccccc3)coc2c1 | inactive | inactive |  |  | inactive | inactive | inactive |  |  |  |  |  |  |
| CCOc1cc(CC(=O)N[C@@H](CC(C)C)c2ccccc2N2CCCCC2)ccc1C(=O)O | inactive | inactive | inactive |  | inactive |  | inactive |  |  | inactive |  |  |  |
| CC[C@]1(O)C[C@H]2CN(CCc3c([nH]c4ccccc34)[C@@](C(=O)OC)(c3cc4c(cc3OC)N(C=O)[C@H]3[C@@](O)(C(=O)OC)[C@H](OC(C)=O)[C@]5(CC)C=CCN6CC[C@]43[C@@H]65)C2)C1 | inactive | inactive | inactive |  |  | 0.372 µM (active) | 0.0662 µM (active) | 0.0166 µM (active) |  | 0.003 µM (active) |  |  |  |
| Cc1ncc([N+](=O)[O-])n1CC(C)O (stereo not drawn) | inactive | inactive | inactive |  | inactive | inactive | inactive | inactive |  | inactive |  |  |  |
